Test results published in ChEMBL document CHEMBL4888484, “Replenishing the malaria drug discovery pipeline: Screening and hit evaluation of the MMV Hit Generation Library 1 (HGL1) against asexual blood stage Plasmodium falciparum ,using a nano luciferase reporter read-out” (2022).
Hit rate of the full screen: of about 4,800 compounds, about 410 (8.5%) showed an effect of 50% or more. The full list was thinned out, with strong results kept by preference.

system: Plasmodium falciparum; test: Confirmatory screen in NF54 pLDH assay, in single point, at 2uM, 72h; assay type: functional, Erythrocyte; settings: timepoint 72 hour

| SMILES | % Inhibition [%] |
| --- | --- |
| CCc1cccc(NC(=O)C2CCN(c3c(C)n(-c4ccccc4)c(=O)n(CC(C)C)c3=O)CC2)c1 | 5 |
| O=C(Nc1ccc(N2CCCCCC2)cc1C(=O)O)c1ccc(Cl)cc1 | 9 |
| C#CCNC(=O)[C@H](C#N)c1nc(C)c(C)s1 | 10 |
| O=C(N[C@H]1CC12CC2)c1ccncc1F | -22 |
| CC1CCC2(CC1)N=C(c1ccccc1)C(=O)N2CC(=O)N[C@H]1CCc2ccccc21 (stereo not given in full) | -4 |
| CCc1nc2c(C(=O)N3CCOc4c(C)cc(C)cc43)ccnc2[nH]1 | 60 |
| Cc1ccc(-c2cc(O)cc(CC[C@H]3CCCCN3)c2)c(C)n1 | 66 |
| O=C(Nc1ccc(N2CCOCC2)cc1)Nc1ccc(F)cc1F | 7 |
| O=C([C@H]1CCCN(C(=O)N2CCc3sccc3C2)C1)N1CCc2[nH]ncc2C1 | -7 |
| N#Cc1c(-c2ccccc2)cc(-c2ccccc2)n(C(=O)c2ccc(F)cc2)c1=O | 9 |
| CC[n+]1c(/C=C/N(C)c2ccccc2)oc2ccc(-c3ccccc3)cc21 | 91 |
| Cc1ccc(NC(=N)NC2=N[C@@H](CC(=O)Nc3cccc(C(F)(F)F)c3)C(=O)N2)cc1 | -10 |
| CCc1nn2c(c1-c1ccc(C)cc1)NC(=O)C[C@H]2C(=O)O | 12 |
| CC(=O)c1ccc(NC(=O)Cn2c(-c3ccccc3)nc(C)cc2=O)cc1 | 10 |
| COc1ccc(CCNCC(=O)Nc2c3c(nc4ccccc24)N(C)CC3)cc1OC | 6 |
| Cc1c(NC(=O)N2CCC(C)C(n3ccnc3)C2)cccc1N(C)C (stereo not given) | 7 |
| CCc1ncsc1C(=O)OCC1(C#N)CCOCC1 | -2 |
| Cc1noc(Cl)c1CC(=O)N1CCCC(C)(C)CC1 | 20 |
| CCOC(=O)Oc1c(OC)cc(C(=O)Nc2ccc3c(c2)sc(=O)n3C)cc1OC | 15 |
| Cc1nc2cccnc2n1-c1cc(C(=O)NCC[C@H](C)N2CCCC2)ccc1Cl | 8 |
| CCN1C(=O)Cc2cc(NC(=O)c3ccc(Br)o3)ccc21 | 12 |
| COc1ccc(-c2c(-c3cccc(OC)c3)[nH]c3c2c(=O)[nH]c(=O)n3C)cc1 | 97 |
| CC(C)C(CNCc1nnn(C)n1)C(C)C | 11 |
| NC(=O)N1CCC[C@H]1C(=O)NC1CC(=O)N(C2CC2c2ccccc2)C1 (stereo not given in full) | 8 |
| O=C([C@@H]1CCCN1c1ncc(C(F)(F)F)cc1Cl)N1Cc2ccccc2C1 | -18 |
| CCC(C#N)(CC)c1nc(-c2cc(N)nc3ccccc23)no1 | 8 |
| Cc1cc(C)n(S(=O)(=O)c2ccc3c(c2)OCCO3)n1 | 7 |

| SMILES | % Inhibition [%] |
| --- | --- |
| COc1cc(NC(=O)N2CC(c3noc(-c4ccccc4)n3)C2)cc(OC)c1OC | 3 |
| COc1ccc(C(O)CN2CCC(c3ccccc3)C2)cc1F (stereo not given) | 9 |
| N#Cc1ccc(O)c(NC(=O)c2snc(O)c2Cl)c1 | -3 |
| COC(=O)c1cc(S(=O)(=O)NCCc2csc(C)n2)cc(F)c1F | -8 |
| O=C(O)C1CCC(=O)N(C2CC2)C1c1ccccc1 (stereo not given) | 10 |
| Nc1nccnc1C(=O)Nc1c(-c2ccccc2)ncn1C1CC1 | 3 |
| O=C(Cn1c(Cc2ccc(Cl)cc2)nc2ccccc21)Nc1ccccc1 | 9 |
| COc1cc(N2CCn3c(nc4cc(Cl)ccc43)C2)ccc1NC(=O)c1ccccc1OC | -10 |
| O=C(CN1CCOCC1)Nc1ccc(N2CCOCC2)c(F)c1 | -8 |
| O=C(c1ccccc1)c1ccc(O)c(CN2CCCN(c3ccc(C(F)(F)F)cn3)CC2)c1O | 80 |
| Clc1ccc(Cl)c(-c2ccc(CNn3cnnc3)o2)c1 | 11 |
| O=S1(=O)c2ccccc2N=NN1Cc1ccc(Cl)cc1 | -19 |
| O=C(C[C@H]1CCC(=O)N(Cc2ccccc2)CC1)NC1CCN(Cc2ccccc2)CC1 | 6 |
| CC(C)(C)n1nc2nc(NCCN3CCCCC3)nc(-c3ccc(F)c(Cl)c3)c2c1N | 76 |
| COCCCNC(=O)C1CCN(c2c(C)n(-c3ccccc3)c(=O)n(CC(C)C)c2=O)CC1 | 5 |
| Cc1ccc(C(=O)N2CC(C)CC(C)C2)cc1NCc1ncc[nH]1 (stereo not given) | 8 |
| Cc1ccc(-c2nn(Cn3nc(C)c(Cl)c3C)c(-c3ccc(C)cc3)c2Br)cc1 | -12 |
| Cc1ccc(S(=O)(=O)N(CC(=O)NC2CCN(C)CC2)c2cccc(Cl)c2)cc1 | 2 |
| CCCN(CC(=O)N(Cc1ccccc1)Cc1ccc(C)o1)C(=O)c1ccco1 | -5 |
| c1ccc(-c2c[nH]c([C@H]3CCCN(c4ncnc5[nH]ncc45)C3)n2)cc1 | -7 |
| COc1ccc(-c2noc(Cn3c(=O)c4ccccc4n(CC(=O)NCCc4ccc(OC)c(OC)c4)c3=O)n2)cc1 | 6 |
| Cc1nonc1NC(=O)CCCC1CCCC1 | 8 |
| CC(C)(C)OC(=O)NS(=O)(=O)NCc1ccccc1 | 4 |
| CN1c2cc(C(=O)N3CCN(c4ccccc4Cl)CC3)ccc2C(=O)N2CCCC[C@H]21 | 5 |
| CCCn1c(C)cnc1C1CN(S(=O)(=O)c2cc(Cl)ccc2Cl)C1 | 6 |
| COc1ccc(Cl)cc1NC(=O)Cc1c(C)nc2nc(-c3ccccc3C)nn2c1C | 6 |
| COc1ccc(Nc2ncc(Cc3ccccc3C)s2)cc1 | 4 |

| SMILES | % Inhibition [%] |
| --- | --- |
| COc1ccc(-c2cc(C(=O)Nc3ncc[nH]3)n[nH]2)cc1OC | 22 |
| CC(C(=O)N1CCCC1c1cccs1)N(C)Cc1ncnn1C (stereo not given) | 4 |
| CCn1cc(C(=O)O)c(=O)c2cc(F)c(N3CCN(S(=O)(=O)c4ccccc4)CC3)cc21 | -6 |
| CCCCN1CCN(C(=O)CN2CCN(Cc3ccc(F)cc3Cl)C2=O)CC1 | 1 |
| COc1cc(C=C(C(=O)Nc2ccccc2F)C(=O)Nc2ccccc2F)ccc1OCC(=O)Nc1cccc(C(F)(F)F)c1 | -18 |
| O=C(Nc1cc(-c2onc3c2CCCC3)cc(C(F)(F)F)c1)c1cncc(Br)c1 | 95 |
| Nc1cc(F)c(Br)cc1Cl | 7 |
| C[C@@H]1CN(CCN(C)C(=O)Nc2nc(C3CC3)cs2)C[C@H](C)O1 | 9 |
| Cc1ccc(NC(=O)Nc2cc(C)ccc2N2CCCN(Cc3ccc(F)cc3)C2=O)cc1 | 30 |
| O=S(=O)(c1ccc2ccccc2c1F)N1CC(CO)C1 | -13 |
| CCCOC(=O)c1cc(NC(=O)c2ccc3ccccc3c2)ccc1N1CCOCC1 | -11 |
| CCn1ncc2ccc(N[C@@H](C)C3(O)CCOCC3)cc21 | 12 |
| COc1ccc(C(=O)N2c3ncnn3C(c3ccccc3)CC2c2ccc(C)cc2)cc1OC (stereo not given) | 98 |
| Cc1ccc(C2=C[C@@H](c3ccc(Cl)cc3)n3nc(NC(=O)c4ccccc4)nc3N2)cc1 | 90 |
| Cc1ccc(N2C(=O)CN(CC(C)C)[C@H]3CS(=O)(=O)C[C@H]32)cc1 | 14 |
| CCn1nc(-n2cnnc2)c(NS(=O)(=O)c2cccc(Cl)c2)c1C | 3 |
| Oc1ccccc1CCN[C@H]1CCc2ccc(F)cc21 | 95 |
| O=C(Nc1ccc(Cl)cc1)n1c(=S)oc2cc(Br)ccc21 | 2 |
| CCc1nn(C)cc1CN(Cc1cccc(O)c1)C1CCC(O)CC1 (stereo not given) | -8 |
| Clc1ccc(COc2ccc(CNC3CCCCC3)cc2Br)cc1 | -12 |
| COc1cccc(NC(=O)N2CCN(c3nc4ccccc4n(Cc4ccccc4)c3=O)CC2)c1 | 0 |
| COc1ccc2cccc(NC(=O)c3cc(-c4cc(OC)c(OC)c(OC)c4)n[nH]3)c2n1 | 51 |
| NC(=O)CCc1ccc(S(=O)(=O)Cl)cc1 | 13 |
| Cc1nccc(O[C@H]2CCCN(C(=O)CN3CCN(c4ccccc4)C3=O)C2)n1 | 9 |
| CCOC(=O)NC(c1ccccc1F)C1CCCCC1=O (stereo not given) | 1 |
| Cc1ccc(-c2ccc(=O)n(CCC(=O)N3CCN(C4CCCCC4)CC3)n2)cc1 | 0 |
| COc1ccc(Nc2nnc(/C=C/c3ccccc3)c(=O)n2N)cc1 | 16 |

| SMILES | % Inhibition [%] |
| --- | --- |
| CC(C)(C)CC(=O)Nc1ccccc1C(N)=O | 13 |
| Cn1n[n+](CC(=O)Nc2ccccc2Cl)c2ccccc21 | 3 |
| O=C1C2CC=CCC2C(=O)N1CNc1ccc(Cl)cc1 (stereo not given) | -9 |
| C[C@@H](CNS(=O)(=O)c1ccco1)N(C)S(=O)(=O)c1ccco1 | 4 |
| Cc1c(F)cccc1NC(=O)N1CCN(C2=CC3=N[C@@H](C)CN3C=N2)CC1 | 54 |
| O=S(=O)(NC1CCCCC1)c1ccc(Cl)c(S(=O)(=O)NC2CCCCC2)c1 | 6 |
| COc1ccc(CNC(=N)NS(=O)(=O)c2ccc(OC)c(OC)c2)c(OC)c1 | 11 |
| Cc1c(C(=O)NC2CC2)cc(-c2ccccc2)n1C | 6 |
| CC(C)COc1ccc(/C(N)=N/O)cc1 | -20 |
| O=C(NCCCN1CCOCC1)C1C2CCCC21 (stereo not given) | 8 |
| COc1ccccc1CC(=O)N(c1nc(C)cs1)C1CC1 | -8 |
| CC1CC(C(=O)Nc2[nH]c(=O)ncc2F)CC(C)(C)C1 (stereo not given) | 84 |
| COc1ccc(C(=O)N2CC[C@H](c3nc(C4CCOCC4)no3)C2)cc1OC | 11 |
| c1ccc(-c2ccccc2NCn2nnc3ccccc32)cc1 | -9 |
| Cc1c2c(C(F)(F)F)cc(=O)n(CCC(=O)Nc3ncc(Cl)cc3Cl)c2nn1C | -7 |
| Cc1cc(=O)[nH]c(-n2nc(C3CC3)cc2NC(=O)C(C)(C)Oc2ccc(Cl)cc2)n1 | 82 |
| CC[N+](C)(CC)CCOc1cc(C)c2ccccc2n1 | 40 |
| COc1ccc(N2CCN(c3nc(-c4ccccc4)cs3)CC2)cc1 | 0 |
| O=C1c2cc3ccccc3c(-c3ccccc3)c2C(=O)N1c1ccccc1 | -16 |
| COc1cc(C(=O)Nc2nnc(-c3ccc(C)s3)[nH]2)on1 | 9 |
| C=Cn1cc[n+](CC(=O)c2ccc(-c3ccccc3)cc2)c1 | 51 |
| CC1(C)COC(=O)[C@H]1OCN1CCCC1=O | -7 |
| C[C@]1(C(=O)O)Nc2ccccc2-c2nc(=O)c(-c3ccccc3)nn21 | 9 |
| CCn1ncc(-c2cc(C(F)(F)F)c3c(C(C)C)nn(-c4ccc(F)cc4)c3n2)c1C | -1 |
